Structures can show the parent of a compound that is named as a salt.
Tests used:
Details in all cases: incubation time: 27 h, anaerobic, 37 °C;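 for the amine columns active = adjusted P below 0.05 in both replicates with a change the same way and a mean fold change under 0.8 or over 1.25; inactive = the rest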
[1] = test system: Clostridium sporogenes DSM 1664; assay: growth (OD595) fold change vs plate DMSO controls (fold change (ratio)); higher = more growth
Procedure, shortened: (§1)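 The reported measure is growth: the fold change against the median of DMSO controls on the plate. Absorbance at 595 nm from anaerobic 96-well mGAM cultures grown for 27 h at 37 °C was blank-subtracted, corrected for background with 20 µM compound solutions in water, and converted to OD with a calibration factor of 5. Fold changes above 1.5 appear as NA, and values are the mean of 2 biological replicates.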

Escherichia coli IAI1 [2] = assay: as above
Procedure, shortened: as §1

[3] = test system: Klebsiella aerogenes DSM 30053; assay: as above
Procedure, shortened: as §1

[4] = test system: Ruminococcus gnavus DSM 108212; assay: as above
Procedure, shortened: as §1

[5] = test system: Klebsiella aerogenes DSM 30053; assay: fold change of Histamine concentration vs plate DMSO controls (fold change (ratio)); higher = more amine produced, active = hit call of the paper (significant change in both replicates, either direction)
Procedure, shortened: (§2)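 Each value is the fold change relative to DMSO-only wells on the same plate. Four gut bacterial strains were grown anaerobically in mGAM at 37 °C for 27 h in 80 µL wells, starting at OD 0.1 before a 1:1 dilution, with compounds at 20 µM final (sweeteners 50 µM). Whole cultures were extracted with cold acetonitrile/methanol containing 0.1% formic acid, centrifuged, and amines were quantified by LC–triple-quadrupole MS (dynamic MRM) against external calibration curves with within-batch drift correction. Values are means of 2 biological replicates.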

[6] = test system: Clostridium sporogenes DSM 1664; assay: fold change of Tryptamine concentration vs plate DMSO controls (fold change (ratio)); higher = more amine produced, active = hit call of the paper (significant change in both replicates, either direction)
Procedure, shortened: as §2

[7] = test system: Ruminococcus gnavus DSM 108212; assay: as above
Procedure, shortened: as §2

Escherichia coli IAI1 [8] = assay: fold change of Putrescine concentration vs plate DMSO controls (fold change (ratio)); higher = more amine produced, active = hit call of the paper (significant change in both replicates, either direction)
Procedure, shortened: as §2

[9] = test system: Klebsiella aerogenes DSM 30053; assay: as above
Procedure, shortened: as §2

Escherichia coli IAI1 [10] = assay: fold change of Cadaverine concentration vs plate DMSO controls (fold change (ratio)); higher = more amine produced, active = hit call of the paper (significant change in both replicates, either direction)
Procedure, shortened: as §2

[11] = test system: Klebsiella aerogenes DSM 30053; assay: as above
Procedure, shortened: as §2

[12] = test system: Ruminococcus gnavus DSM 108212; assay: fold change of 2-Phenylethylamine concentration vs plate DMSO controls (fold change (ratio)); higher = more amine produced, active = hit call of the paper (significant change in both replicates, either direction)
Procedure, shortened: as §2

| SMILES | growth [1] | growth (Escherichia coli IAI1 [2]) | growth [3] | growth [4] | fold change of Histamine concentration [5] | fold change of Tryptamine concentration [6] | fold change of Tryptamine concentration [7] | fold change of Putrescine concentration (Escherichia coli IAI1 [8]) | fold change of Putrescine concentration [9] | fold change of Cadaverine concentration (Escherichia coli IAI1 [10]) | fold change of Cadaverine concentration [11] | fold change of 2-Phenylethylamine concentration [12] |
| --- | --- | --- | --- | --- | --- | --- | --- | --- | --- | --- | --- | --- |
| CCCC(=O)OCOC(=O)C1=C(C)NC(C)=C(C(=O)OC)C1c1cccc(Cl)c1Cl (centres undefined) [Clevidipine] (20 µM) | 0.828 | 1.03 | 1.01 | 1.22 | 1.01 (inactive) | 0.829 (inactive) | 0.902 (inactive) | 1.04 (inactive) | 1.01 (inactive) | 0.985 (inactive) | 0.998 (inactive) | 0.928 (inactive) |
| C[C@@H]1O[C@@H](O[C@H]2[C@H](Oc3cc(O)c(C(=O)CCc4ccc(O)cc4)c(O)c3)O[C@H](CO)[C@@H](O)[C@@H]2O)[C@H](O)[C@H](O)[C@H]1O [Naringin Dihydrochalcone] (50 µM) | 1.1 | 0.965 | 1.05 | 1.2 | 0.958 (inactive) | 0.968 (inactive) | 1 (inactive) | 0.983 (inactive) | 0.996 (inactive) | 1.13 (inactive) | 1.01 (inactive) | 0.966 (inactive) |
| CC(C)NCC(O)COc1cccc2[nH]c3ccccc3c12 (centres undefined) [Carazolol] (20 µM) | 0.738 | 1 | 0.956 | 1.12 | 1.06 (inactive) | 0.732 (inactive) | 1.07 (inactive) | 0.922 (inactive) | 0.966 (inactive) | 0.889 (inactive) | 0.992 (inactive) | 1.14 (inactive) |
| O=C1c2c(O)ccc(O)c2C(=O)c2c(NCCNCCO)ccc(NCCNCCO)c21 [Mitoxantrone dihydrochloride] (20 µM) | 0.733 | 0.831 | 1.02 | 1.24 | 0.924 (inactive) | 1.01 (inactive) | 0.978 (inactive) | 0.999 (inactive) | 1.02 (inactive) | 0.988 (inactive) | 1.04 (inactive) | 0.958 (inactive) |
| CNC(=C[N+](=O)[O-])NCCSCc1csc(CN(C)C)n1 [Nizatidine] (20 µM) | 1.13 | 1.02 | 1.01 | 1.09 | 1.04 (inactive) | 0.99 (inactive) | 0.971 (inactive) | 0.988 (inactive) | 1.03 (inactive) | 0.984 (inactive) | 1 (inactive) | 0.954 (inactive) |
| CN(C)C(=O)Nc1ccc(Cl)c(Cl)c1 (20 µM) | 1.05 | 1.02 | 0.938 | 1.08 | 1.01 (inactive) | 0.947 (inactive) | 0.962 (inactive) | 0.97 (inactive) | 0.976 (inactive) | 0.991 (inactive) | 0.99 (inactive) | 0.954 (inactive) |
| CC(CN1c2ccccc2Sc2ccccc21)N(C)C (centres undefined) [Promethazine hydrochloride] (20 µM) | 0.924 | 0.819 | 1.04 | 0.948 | 0.964 (inactive) | 0.997 (inactive) | 1.01 (inactive) | 0.858 (inactive) | 0.972 (inactive) | 1.05 (inactive) | 1.02 (inactive) | 1.06 (inactive) |
| CCC[C@H](N[C@@H](C)C(=O)N1[C@H](C(=O)O)C[C@@H]2CCCC[C@@H]21)C(=O)OCC [Perindopril] (20 µM) | 0.997 | 1 | 1.05 | 1.21 | 0.997 (inactive) | 0.965 (inactive) | 1.02 (inactive) | 0.914 (inactive) | 1.03 (inactive) | 0.993 (inactive) | 1.01 (inactive) | 0.995 (inactive) |
| N[C@H]1CONC1=O [(S,-) Cycloserine] (20 µM) | 0.942 | 0.968 | 0.982 | 0.975 | 0.94 (inactive) | 0.954 (inactive) | 0.905 (inactive) | 1.02 (inactive) | 1.07 (inactive) | 0.959 (inactive) | 1.05 (inactive) | 0.81 (inactive) |
| CN1CCN(CC(=O)N2c3ccccc3C(=O)Nc3cccnc32)CC1 [Pirenzepine dihydrochloride] (20 µM) | 1.06 | 1.02 | 0.992 | 1.03 | 1.1 (inactive) | 1.02 (inactive) | 0.993 (inactive) | 1.01 (inactive) | 1.08 (inactive) | 0.99 (inactive) | 1.04 (inactive) | 0.916 (inactive) |
| COCCOC(=O)C1=C(C)NC(C)=C(C(=O)OC(C)C)C1c1cccc([N+](=O)[O-])c1 (centres undefined) [Nimodipine] (20 µM) | 0.946 | 0.814 | 1.03 | 0.991 | 0.947 (inactive) | 0.965 (inactive) | 0.909 (inactive) | 0.889 (inactive) | 0.99 (inactive) | 1.09 (inactive) | 1.01 (inactive) | 0.903 (inactive) |
| Cc1c(O)cccc1C(=O)N[C@@H](CSc1ccccc1)[C@H](O)CN1C[C@H]2CCCC[C@H]2C[C@H]1C(=O)NC(C)(C)C [Nelfinavir mesylate] (20 µM) | 1.07 | 1.09 | 1.01 | 0.967 | 0.979 (inactive) | 0.96 (inactive) | 0.829 (inactive) | 1.05 (inactive) | 1.02 (inactive) | 1.01 (inactive) | 1 (inactive) | 0.894 (inactive) |

From the supplement of paper PMC12494721
